Assay results published in the supplement of paper PMC9694430.
Structures can show the parent of a compound that is named as a salt.

Legend:
Experiment in all cases: thermal shift delta Tm vs DMSO control; higher = stronger stabilization (binding)
Details in all cases: 12.5 µM; protein concentration 2 µM
LOC_OS02G45750-cb003 = tested on: LOC_OS02G45750-cb003
In short: (§1)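 The melting temperature shift given here is a triplicate mean, measured against protein that received only DMSO. Melting temperatures came from Boltzmann fits of differential scanning fluorimetry data on E. coli-expressed, purified rice kinase domain constructs. Each 19.5 μl well contained 2 μM kinase, 100 mM potassium phosphate pH 7.5, 150 mM NaCl, 10% glycerol, 5 × SYPRO Orange and compound in DMSO. Plates were scanned from 25°C to 95°C at 0.05°C/s.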

LOC_OS02G54510-cb004 = tested on: LOC_OS02G54510-cb004
In short: as §1

LOC_OS03G04050-cb001 = tested on: LOC_OS03G04050-cb001
In short: as §1

LOC_OS03G12390-cb001 = tested on: LOC_OS03G12390-cb001
In short: as §1

LOC_OS03G27990-cb004 = tested on: LOC_OS03G27990-cb004
In short: as §1

LOC_OS03G50450-cb001 = tested on: LOC_OS03G50450-cb001
In short: as §1

LOC_OS03G50810-cb003 = tested on: LOC_OS03G50810-cb003
In short: as §1

LOC_OS04G35114-cb001 = tested on: LOC_OS04G35114-cb001
In short: as §1

LOC_OS04G38480-cb003 = tested on: T1, LOC_OS04G38480-cb003
T1 sequence (whole entry): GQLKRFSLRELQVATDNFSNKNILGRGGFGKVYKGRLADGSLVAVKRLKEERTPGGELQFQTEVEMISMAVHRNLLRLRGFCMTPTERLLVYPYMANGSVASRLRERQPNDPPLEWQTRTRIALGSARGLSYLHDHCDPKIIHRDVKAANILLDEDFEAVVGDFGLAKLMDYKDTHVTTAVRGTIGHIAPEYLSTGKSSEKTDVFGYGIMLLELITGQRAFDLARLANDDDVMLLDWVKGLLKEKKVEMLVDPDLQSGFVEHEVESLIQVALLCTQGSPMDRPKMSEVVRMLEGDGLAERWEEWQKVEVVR
In short: as §1

LOC_OS04G41100-cb001 = tested on: T2, LOC_OS04G41100-cb001
T2 sequence (whole entry): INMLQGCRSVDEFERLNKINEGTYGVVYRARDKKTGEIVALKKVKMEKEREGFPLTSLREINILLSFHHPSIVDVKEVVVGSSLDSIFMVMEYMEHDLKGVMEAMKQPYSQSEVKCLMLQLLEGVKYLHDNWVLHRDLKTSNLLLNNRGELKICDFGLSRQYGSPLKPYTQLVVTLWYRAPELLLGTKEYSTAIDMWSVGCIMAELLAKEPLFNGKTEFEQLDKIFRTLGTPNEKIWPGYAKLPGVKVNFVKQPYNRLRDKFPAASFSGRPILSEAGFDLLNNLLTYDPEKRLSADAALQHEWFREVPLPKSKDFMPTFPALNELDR
In short: as §1

LOC_OS04G57630-cb004 = tested on: LOC_OS04G57630-cb004
In short: as §1

LOC_OS05G07850-cb002 = tested on: LOC_OS05G07850-cb002
In short: as §1

LOC_OS05G16824-cb004 = tested on: LOC_OS05G16824-cb004
In short: as §1

LOC_OS05G28520-cb001 = tested on: LOC_OS05G28520-cb001
In short: as §1

LOC_OS05G30820-cb001 = tested on: LOC_OS05G30820-cb001
In short: as §1

LOC_OS05G43570-cb004 = tested on: LOC_OS05G43570-cb004
In short: as §1

LOC_OS06G16330-cb003 = tested on: LOC_OS06G16330-cb003
In short: as §1

LOC_OS06G22820-cb001 = tested on: T3, LOC_OS06G22820-cb001
T3 sequence (whole entry): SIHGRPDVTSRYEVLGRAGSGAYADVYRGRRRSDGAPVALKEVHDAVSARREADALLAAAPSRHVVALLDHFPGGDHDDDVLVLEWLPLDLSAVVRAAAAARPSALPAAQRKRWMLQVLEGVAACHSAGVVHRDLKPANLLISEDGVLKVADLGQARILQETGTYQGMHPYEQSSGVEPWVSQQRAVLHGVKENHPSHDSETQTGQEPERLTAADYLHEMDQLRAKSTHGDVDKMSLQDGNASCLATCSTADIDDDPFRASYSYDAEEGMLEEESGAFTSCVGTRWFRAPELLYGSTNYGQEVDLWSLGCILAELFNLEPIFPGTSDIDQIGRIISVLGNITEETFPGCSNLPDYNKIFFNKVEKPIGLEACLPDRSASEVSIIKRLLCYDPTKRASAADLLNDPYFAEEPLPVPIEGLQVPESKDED
In short: as §1

LOC_OS07G06570-cb004 = tested on: LOC_OS07G06570-cb004
In short: as §1

LOC_OS07G07230-cb001 = tested on: LOC_OS07G07230-cb001
In short: as §1

LOC_OS06G16330-cb003, sequence (as listed by the source): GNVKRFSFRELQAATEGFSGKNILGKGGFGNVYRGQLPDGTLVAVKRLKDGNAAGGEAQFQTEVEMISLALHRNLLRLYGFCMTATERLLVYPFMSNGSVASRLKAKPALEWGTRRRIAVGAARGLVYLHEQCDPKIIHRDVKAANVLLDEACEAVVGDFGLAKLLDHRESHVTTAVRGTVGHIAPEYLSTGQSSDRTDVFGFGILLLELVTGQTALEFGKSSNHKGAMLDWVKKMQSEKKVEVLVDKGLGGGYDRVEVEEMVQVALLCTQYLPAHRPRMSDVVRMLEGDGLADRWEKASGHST

Row | SMILES | thermal shift delta Tm (LOC_OS02G45750-cb003) [°C] | thermal shift delta Tm (LOC_OS02G54510-cb004) [°C] | thermal shift delta Tm (LOC_OS03G04050-cb001) [°C] | thermal shift delta Tm (LOC_OS03G12390-cb001) [°C] | thermal shift delta Tm (LOC_OS03G27990-cb004) [°C] | thermal shift delta Tm (LOC_OS03G50450-cb001) [°C] | thermal shift delta Tm (LOC_OS03G50810-cb003) [°C] | thermal shift delta Tm (LOC_OS04G35114-cb001) [°C] | thermal shift delta Tm (LOC_OS04G38480-cb003) [°C] | thermal shift delta Tm (LOC_OS04G41100-cb001) [°C] | thermal shift delta Tm (LOC_OS04G57630-cb004) [°C] | thermal shift delta Tm (LOC_OS05G07850-cb002) [°C] | thermal shift delta Tm (LOC_OS05G16824-cb004) [°C] | thermal shift delta Tm (LOC_OS05G28520-cb001) [°C] | thermal shift delta Tm (LOC_OS05G30820-cb001) [°C] | thermal shift delta Tm (LOC_OS05G43570-cb004) [°C] | thermal shift delta Tm (LOC_OS06G16330-cb003) [°C] | thermal shift delta Tm (LOC_OS06G22820-cb001) [°C] | thermal shift delta Tm (LOC_OS07G06570-cb004) [°C] | thermal shift delta Tm (LOC_OS07G07230-cb001) [°C]
1 | Nc1cccc(S(=O)(=O)N2CCCN(S(=O)(=O)c3ccc4c(c3)OCCO4)CC2)c1 | 0.54 | 0.12 | 0.38 | 0.13 | 0.13 | 0.24 | 0.28 | 0.8 | 1.86 | 0.33 | -0.1 | 0.55 | -0.03 | 0.74 | 0.46 | 0.1 | -0.91 | 0.44 | 1.4 | 0.56
2 | N=C(N)NC(=N)NCCc1ccccc1 [Phenformin HCl] | 0.17 | -0.29 | 0.17 | -0.23 | 0.15 | 0.26 | 0.78 | -0.12 | 0.97 | -0.08 | 0.25 | -0.02 | -6.46 | 0.39 | 0.48 | 0.27 | -0.35 | 0.41 | 0.53 | -0.03
3 | CCOc1cn(-c2ccc(F)cc2C)nc1C(=O)Nc1ccc(Oc2ccnc3cc(OC)c(OC)cc23)c(F)c1 | 1.39 | 0.07 | 0.15 | 0.26 | 0.2 | 0.09 | 1.07 | 1.9 | 2.19 | 0.88 | 2.05 | 11.1 | -0.65 | 0.31 | 0.28 | 0.24 | 3.99 | 0.19 | 0.82 | 0.19
4 | CNC(=O)CN1CCC(Oc2cc3c(Nc4cccc(Cl)c4F)ncnc3cc2OC)CC1 [Sapitinib (AZD8931)] | 0.58 | 0.5 | -0.02 | 0.79 | 0.05 | 0.05 | 0.22 | 3.22 | 0.11 | 0.35 | 0 | 3.04 | -12 | -0.17 | 0.6 | 0.17 | 1.14 | 0.37 | 0.48 | -0.24
5 | COc1ccc(-c2ccc3ncc4c(c3c2)n(-c2ccc(N3CCNCC3)c(C(F)(F)F)c2)c(=O)n4C)cn1 | 1.22 | 0.44 | 0.36 | -0.28 | 0.61 | 0.72 | 2.17 | 7.13 | 1.98 | 0.01 | 0.96 | 10.2 | 2.52 | 0.28 | 0.54 | 0.36 | 4.63 | 0.38 | 0.59 | 0.06
6 | Cc1ccc(-n2nc(C(C)(C)C)cc2NC(=O)Nc2ccc(OCCN3CCOCC3)c3ccccc23)cc1 [Doramapimod (BIRB 796)] | -1.12 | 0.33 | 0.33 | -0.03 | 0.31 | 0.1 | 0.01 | 0.68 | 0.95 | 0.9 | 1.36 | 1.84 | -1.73 | 0.26 | 0.82 | 0.41 | 0.15 | 0.9 | 0.71 | 0.5
7 | COc1cc2ncnc(Sc3nnc(C)s3)c2cc1OC | 2.63 | 0.34 | 0.71 | -0.23 | 0.56 | 0.5 | 0.54 | 2.86 | 0.54 | 0.9 | 0.11 | 4.44 | -0.85 | 0.25 | 0.64 | 0.17 | 2.49 | 0.32 | 1.21 | 1.4
8 | CNCc1ccc(-c2cc(-c3nc(-c4ccc(S(=O)(=O)C(C)C)cc4)cnc3N)on2)cc1 | 2.46 | 0.28 | 0.32 | 0.54 | 0.33 | 0.34 | 0.97 | 4.33 | 1 | 0.22 | 0.75 | 6.99 | -0.05 | 0.89 | 0.64 | 0.33 | 0.7 | 0.87 | 1.23 | 0.32
9 | CN1CCN(c2nc(C3=C(c4c[nH]c5ccccc45)C(=O)NC3=O)c3ccccc3n2)CC1 [Sotrastaurin] | 1.74 | 0.21 | 0.22 | 0.18 | 0.49 | 0.36 | 1.38 | 1.49 | 0.76 | 0.51 | -0.06 | 5.2 | 1.64 | 0.09 | 0.74 | 1.24 | 0.19 | 0.49 | 0.81 | -0.05
10 | CC[C@H](CO)Nc1nc(NCc2ccccc2)c2ncn(C(C)C)c2n1 [Roscovitine (Seliciclib,CYC202)] | 0.1 | 0.11 | 0.22 | 0.14 | -0.05 | 0.28 | 0.02 | 0.57 | 0.99 | 0.53 | -0.29 | 0.09 | -1.49 | 0.43 | 0.33 | 0.28 | 0.01 | 0.63 | 0.88 | 0.44
11 | Cc1cn(-c2cc(NC(=O)c3ccc(C)c(Nc4nccc(-c5cnccn5)n4)c3)cc(C(F)(F)F)c2)cn1 [Radotinib] | 0.73 | 1.99 | 0.36 | 0.26 | 0.23 | -0.11 | 0.14 | 0.13 | 1.4 | 0.41 | 0.16 | -1.11 | 0.06 | 0.56 | 0.41 | 0.62 | -0.09 | 0.69 | 1.06 | 0.23
12 | CCN(CC)CCCC(C)Nc1nc(C)cc(Nc2ccc3nc(C)cc(N)c3c2)n1 (stereo not given) | 1.05 | 0.18 | 0.55 | -0.21 | 0.33 | 0.59 | 0.25 | 0.62 | 0.87 | 0.23 | -0.27 | -0.09 | -1.91 | 0.14 | 0.63 | 0.55 | -0.04 | 0.19 | 1.53 | 0.49
13 | CO[C@H]1C[C@@H]2CC[C@@H](C)[C@@](O)(O2)C(=O)C(=O)N2CCCC[C@H]2C(=O)O[C@H]([C@H](C)C[C@@H]2CC[C@@H](O)[C@H](OC)C2)CC(=O)[C@H](C)/C=C(\C)[C@@H](O)[C@@H](OC)C(=O)[C@H](C)C[C@H](C)/C=C/C=C/C=C/1C [Rapamycin (Sirolimus)] | 0.22 | 0 | 0.5 | 0.3 | 0.16 | 0.2 | -0.04 | 0.52 | 1.63 | 0.69 | -0.27 | 0.51 | -0.52 | 0.16 | 0.5 | 0.84 | -0.23 | 0.98 | 1.23 | 0.34
